Assay results reported in PubChem BioAssay (Tox21).
Unmarked numbers belong to inactive results. Results filed as inconclusive are left out. Where a call stands in place of a potency, no number is given. Activity calls are given as the source filed them. Calls follow the shape of the dose curve; as a rule, active = well fitted curve in the direction sought with a large enough effect in the repeat runs; inconclusive = weak or mixed curves; inactive = no such curve, though single readings can be large; an effect the other way counts as inactive or inconclusive.

Columns and labels:
[1] = Human pregnane X receptor (PXR) small molecule agonists, qHTS cell viability counter screen (AID 1346977); also: nearly all actives have a fitted effect of over 50% in size
Outline: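 Fluorescence read-out (CellTiter-Fluor) of viability in PXR-Luc HepG2 cells, multiplexed with the luciferase agonist read. Compounds in DMSO added after 5hr plating; 24hr total exposure at 37C, 5% CO2.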

[2] = Caspase-3/7 induction in HepG2 cells by small molecules, qHTS assay (AID 1346978); also: nearly all actives have a fitted effect of over 15% in size
Outline: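 Wild-type HepG2 cells, 2,000/well, settled 5 hr at 37 C and 5% CO2, then compound-treated for 17 hr; caspase-3/7 activity read by luminescent Caspase-Glo 3/7 after 30 min at room temperature.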

[3] = Caspase-3/7 induction in CHO-K1 cells by small molecules, qHTS cell viability counter screen (AID 1346979); also: nearly all actives have a fitted effect of over 35% in size
Outline: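 CHO-K1 wt, 1,500 cells/well; 5hr pre-incubation 37C/5% CO2; compound pin transfer (DMSO); 16hr exposure; CellTiter-Fluor added, 1hr, fluorescence read.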

[4] = Caspase-3/7 induction in CHO-K1 cells by small molecules, qHTS assay (AID 1346980); also: nearly all actives have a fitted effect of over 15% in size
Outline: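 Wild-type CHO-K1 cells exposed to compounds for 17hr at 37 C, 5% CO2. Caspase-3/7 activity then measured by Caspase-Glo 3/7 luminescence after 30min at room temperature.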

[5] = Caspase-3/7 induction in HepG2 cells by small molecules, qHTS cell viability counter screen (AID 1346981); also: nearly all actives have a fitted effect of over 30% in size
Outline: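 Viability determined by CellTiter-Fluor fluorescence in HepG2 wells also used for the luminescent Caspase-Glo 3/7 read. Compounds were present for 16 hr at 37 C, 5% CO2 before reagent addition.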

[6] = target: Nuclear receptor subfamily 1 group I member 2 (Homo sapiens) (UniProt O75469); test: Human pregnane X receptor (PXR) small molecule agonists, qHTS assay (AID 1346982); also: nearly all actives have a fitted effect of over 35% in size
Nuclear receptor subfamily 1 group I member 2 (Homo sapiens), sequence (O75469 whole entry, looked up): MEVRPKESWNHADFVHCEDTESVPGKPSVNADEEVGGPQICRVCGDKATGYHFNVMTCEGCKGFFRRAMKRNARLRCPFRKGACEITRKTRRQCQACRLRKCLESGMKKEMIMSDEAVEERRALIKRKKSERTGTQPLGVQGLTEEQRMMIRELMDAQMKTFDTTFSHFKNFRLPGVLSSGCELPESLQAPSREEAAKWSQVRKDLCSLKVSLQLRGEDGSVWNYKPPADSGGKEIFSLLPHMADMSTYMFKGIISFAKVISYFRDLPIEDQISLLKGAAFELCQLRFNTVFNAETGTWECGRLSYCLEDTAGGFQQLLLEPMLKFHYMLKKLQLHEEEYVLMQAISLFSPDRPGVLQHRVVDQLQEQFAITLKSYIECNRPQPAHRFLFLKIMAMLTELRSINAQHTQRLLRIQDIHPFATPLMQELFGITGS
Outline: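 Compound-induced hPXR transactivation of a CYP3A4 luciferase reporter was scored in HepG2 PXR-Luc cells over 24 hr at 37 C, 5% CO2, by luminescence.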

[7] = target: Cytochrome P450 2D6 (Homo sapiens) (UniProt P10635); test: Cytochrome P450 Family 2 Subfamily D Member 6 (CYP2D6) small molecule antagonists: luciferase reporter qHTS assay (AID 1671196); also: nearly all actives have a fitted effect of over 50% in size
Cytochrome P450 2D6 (Homo sapiens), sequence (P10635 whole entry, looked up): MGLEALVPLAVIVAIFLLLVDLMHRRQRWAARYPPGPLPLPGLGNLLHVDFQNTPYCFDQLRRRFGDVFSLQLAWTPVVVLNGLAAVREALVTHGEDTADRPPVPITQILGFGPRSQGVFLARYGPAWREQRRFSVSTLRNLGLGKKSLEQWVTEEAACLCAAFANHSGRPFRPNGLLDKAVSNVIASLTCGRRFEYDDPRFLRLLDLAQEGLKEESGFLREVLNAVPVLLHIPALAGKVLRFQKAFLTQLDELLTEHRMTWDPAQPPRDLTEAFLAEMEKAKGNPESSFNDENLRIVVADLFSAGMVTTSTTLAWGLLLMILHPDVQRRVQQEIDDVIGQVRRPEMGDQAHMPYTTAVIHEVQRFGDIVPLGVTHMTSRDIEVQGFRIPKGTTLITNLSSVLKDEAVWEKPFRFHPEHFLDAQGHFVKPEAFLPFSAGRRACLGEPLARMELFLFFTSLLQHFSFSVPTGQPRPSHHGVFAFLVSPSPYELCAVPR
Outline: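 Each well received CYP2D6 with its proluciferin substrate and chemical, sat 10 min, then got NADPH regeneration solution for 1 h at room temperature. Luminescence in RLU served as the activity measure.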
Potency is read from the fitted curve at half-maximal effect.

| Compound | Potency [1] | Potency [2] | Potency [3] | Potency [4] | Potency [5] | Potency [6] | Potency [7] | activation [6] |
| --- | --- | --- | --- | --- | --- | --- | --- | --- |
| CCCCCCCCCCCCc1ccc(O)cc1 | 30.6 µM (active) | 61.1 µM (active) | 43.3 µM (active) | 54.5 µM (active) | 61.1 µM (active) | 9.69 µM (active) | inactive |  |
| Cc1cc(O)c(C(C)(C)C)cc1Sc1cc(C(C)(C)C)c(O)cc1C | 13.7 µM (active) | 30.6 µM (active) | 2.73 µM (active) | inactive | 54.4 µM (active) | 10.8 µM (active) | 25.1 µM (active) |  |
| CCCC/C=C/CCCCO | inactive | inactive | inactive | inactive | inactive | inactive | inactive |  |
| C[C@]12CCC(=O)C=C1CC[C@@H]1[C@@H]2[C@@H](O)C[C@@]2(C)[C@H]1CC[C@]2(O)C(=O)COC(=O)CCC(=O)O | inactive | inactive | inactive | inactive | inactive | inactive | inactive |  |
| O=C(O)c1c(Cl)cccc1Cl | inactive | inactive | inactive | inactive | inactive | inactive | inactive |  |
| Oc1ccc(Cl)cc1Sc1cc(Cl)ccc1O | 15.3 µM (active) | inactive | 30.6 µM (active) | inactive | 38.5 µM (active) | 27.3 µM (active) | inactive |  |
| COc1cc(-c2ccc(N=C=O)c(OC)c2)ccc1N=C=O | inactive | inactive | inactive | inactive | inactive | inactive | inactive |  |
| O=C1C=CC(=O)N1c1ccc(Cc2ccc(N3C(=O)C=CC3=O)cc2)cc1 | 61.1 µM (active) | inactive | 6.11 µM (active) | inactive | 68.6 µM (active) | 4.86 µM (active) | inactive |  |
| C1CCCC1 | inactive | inactive | inactive | inactive | inactive | inactive | 34.8 µM (active) |  |
| O=C(O)c1cc(O)c2c(c1)C(=O)c1cccc(O)c1C2=O | 25.1 µM (active) | inactive | 35.4 µM (active) | inactive | 44.6 µM (active) | inactive | inactive |  |
| C=C(C)C(=O)OCC[N+](C)(C)C | inactive | inactive | 68.3 µM (active) | inactive | inactive | inactive | inactive |  |
| CCC(N)(CO)CO | inactive | inactive | inactive | inactive | inactive | inactive | inactive |  |
| CCN(C(=O)N(CC)c1ccccc1)c1ccccc1 | inactive | inactive | inactive | inactive | inactive | 30.6 µM (active) | inactive |  |
| CCCCCCCC(=O)[O-].CCCCCCCC(=O)[O-].[Zn+2] | inactive | inactive | inactive | inactive | inactive | inactive | inactive |  |
| C=CC(=O)OCC(CO)(COCC(COC(=O)C=C)(COC(=O)C=C)COC(=O)C=C)COC(=O)C=C | 3.03 µM (active) | 6.04 µM (active) | 0.76 µM (active) | 0.48 µM (active) | 3.81 µM (active) | 1.91 µM (active) | 15.7 µM (active) |  |
| CCCCCCCCCCC=O | inactive | inactive | inactive | inactive | inactive | inactive | inactive |  |
| C[n+]1cc2c3c(ccc2c2ccc4cc5c(cc4c21)OCO5)OCO3 | 2.91 µM (active) | 3.66 µM (active) | 1.03 µM (active) | 1.3 µM (active) | 5.17 µM (active) |  | 6.74 µM (active) | -46.6% [at 19 µM] |
| N=C1C=CC(=C(c2ccc(N)cc2)c2ccc(N)cc2)C=C1 | 8.63 µM (active) | inactive | 12.2 µM (active) | inactive | 13.7 µM (active) | inactive | 6.33 µM (active) |  |
| O=c1cccccc1O | inactive | inactive | 7.84 µM (active) | inactive | inactive | 69.9 µM (active) | inactive |  |
| O=C1CCCc2c1cc1ccc3cccc4ccc2c1c34 | inactive | inactive | inactive | inactive | inactive | 17.4 µM (active) | inactive |  |
| O=C(NOCC1CC1)c1ccc(F)c(F)c1Nc1ccc(I)cc1Cl | 18.8 µM (active) | inactive | 18.8 µM (active) | inactive | 26.6 µM (active) | inactive | inactive |  |
| CCc1cc(Cc2cc(CC)cc(C(C)(C)C)c2O)c(O)c(C(C)(C)C)c1 | 30.6 µM (active) | 68.6 µM (active) | 38.6 µM (active) | 54.5 µM (active) | 54.5 µM (active) | 0.686 µM (active) | inactive |  |
